“And” between values parts separate entries of the source, which are not always exact repeats. Equal values may be shown once. Records with an inconclusive call do not appear. Where a structure was tested more than once in an assay, its records may differ in their call. The source made the active and inactive calls. Calls come from the whole dose curve; as a rule, active = well fitted inhibition curve with a large enough effect; inconclusive = small, poorly fitted or top-dose-only effect; inactive = flat fitted curve, though single readings scatter.
% is set by controls: 0 for no effect and ±100 for the full control effect.

The nature of the first assay: Drug repurposing screens with cells derived from glioblastoma tumor samples (AID 1345199). Note: nearly all actives have a fitted effect of over 40% in size. The note with it: GBM patient neurospheres viability, ATP luminescence, 48 h; at 45.9 µM (top of the series); tumour line B. Put shortly: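 Primary testing used CD133+ neurospheres from four GBM patients, seven concentrations, 48 h exposure and ATP-based viability; confirmation added three slower-growing patient lines.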
Take `CCC(C)C(C(=O)OCC[N+](C)(CC)CC)c1ccccc1` (stereo not given): the activity, negative = cell killing is -18.7% (inactive).

Turning to `CCCC1([C@H](O)C/C=C/[C@H]2[C@H](O)CC(=O)[C@@H]2CCCCCCC(=O)OC)CCC1`, the activity, negative = cell killing is 0.947% (inactive).

On to `CCOC(=O)COc1ccc2c(C)c(CCN(CC)CC)c(=O)oc2c1`, for which the activity, negative = cell killing was 4.06% (inactive).

Turning to `COc1cc2c(c(OC)c1OC)-c1c(cc3c(c1OC)OCO3)C[C@@H](C)[C@](C)(O)C2`, the activity, negative = cell killing is -5.29% (inactive) and -6.75% (inactive).

Turning to `O=C1O[C@H]2[C@H](O)[C@@H]1OC(O)[C@H]2O` (stereo not given in full), the activity, negative = cell killing was -7.22% (inactive).

Turning to `Cn1nnnc1SCC1=C(C(=O)O)N2C(=O)[C@@H](NC(=O)[C@H](OC=O)c3ccccc3)[C@H]2SC1`, the activity, negative = cell killing was -10.5% (inactive).

For the compound `COc1ccc(C(=O)Nc2ccccc2CCC2CCCCN2C)cc1` (stereo not given), the activity, negative = cell killing was -11.1% (inactive).

Take `COC[C@H](c1ccc(C(F)(F)F)cc1)N1CCN(C2(C)CCN(C(=O)c3c(C)ncnc3C)CC2)C[C@H]1C`: the activity, negative = cell killing is -1.49% (inactive).

On to `O=P(O)(O)C(O)(Cc1cnc2ccccn12)P(=O)(O)O`, for which the activity, negative = cell killing is -3.54% (inactive).

Regarding `C=C[C@]1(C)C[C@@H](OC(=O)CO)[C@]2(C)[C@H](C)CC[C@]3(CCC(=O)[C@H]32)[C@@H](C)[C@@H]1O`, the activity, negative = cell killing is -6.6% (inactive).

For `O=C(O)c1cc2ccccc2c(Cc2c(O)c(C(=O)O)cc3ccccc23)c1O`, the activity, negative = cell killing was 5.19% (inactive).

Take `CC(C(=O)O)c1ccc(C2CCCCC2)c2ccccc12` (stereo not given): the activity, negative = cell killing was -3.21% (inactive).

Turning to `CCCCOC(=O)C(=O)Nc1cccc(-c2nn[nH]n2)c1`, the activity, negative = cell killing is -12.5% (inactive).

With `CC(=O)[C@@]1(O)CC[C@H]2[C@@H]3C=C(Cl)C4=CC(=O)CC[C@]4(C)[C@H]3CC[C@@]21C`, the activity, negative = cell killing was -7.69% (inactive).

For `O=P(O)(O)OC(CO)CO`, the activity, negative = cell killing is -13.5% (inactive).

Consider `Nc1ncnc(Nc2ccc(Cl)cc2)n1`, for which the activity, negative = cell killing is -4.5% (inactive).

As to `CCN(CC)CCOC(=O)c1ccc(N)cc1Cl`, the activity, negative = cell killing was -9.89% (inactive).

For `CCC(=O)OCC(=O)[C@@]1(OC(=O)CC)[C@H](C)C[C@H]2[C@@H]3CCC4=CC(=O)C=C[C@]4(C)[C@@]3(F)[C@@H](O)C[C@@]21C`, the activity, negative = cell killing is -7.21% (inactive).

`O=S(O)CNc1ccc(S(=O)(=O)c2ccc(NCS(=O)O)cc2)cc1`: the activity, negative = cell killing was -3.7% (inactive).

For `CC(=O)O[C@H]1CC[C@@]2(C)C(=CC[C@@H]3[C@@H]2CC[C@]2(C)C(c4cccnc4)=CC[C@@H]32)C1`, the activity, negative = cell killing was -19.3% (inactive).

Turning to `CCCCCCCCCCCCCCCC(=O)OC[C@@H](COP(=O)([O-])OCC[N+](C)(C)C)OC(=O)CCCCCCCCCCCCCCC`, the activity, negative = cell killing was -16.6% (inactive).

Take `C/C(=C(\CCOC(=O)c1ccccc1)SS/C(CCOC(=O)c1ccccc1)=C(/C)N(C=O)Cc1cnc(C)nc1N)N(C=O)Cc1cnc(C)nc1N`: the activity, negative = cell killing is -18% (inactive).

In the case of `NCCCC(=O)O`, the activity, negative = cell killing was -13.9% (inactive).

Consider `CC1(C)S[C@@H]2[C@H](NC(=O)C(C(=O)Oc3ccc4c(c3)CCC4)c3ccccc3)C(=O)N2[C@H]1C(=O)O` (stereo not given in full), for which the activity, negative = cell killing is -10.7% (inactive).

As for `C/C=C(/CC[C@@H](C)[C@H]1CC[C@H]2C3=CC[C@H]4[C@H](C)[C@@H](O)CC[C@]4(C)[C@H]3CC[C@]12C)C(C)C`, the activity, negative = cell killing was -6.71% (inactive).

On to `CCC(=O)Oc1ccc2c(c1)CC[C@@H]1[C@@H]2CC[C@]2(C)[C@@H](OC(=O)CC)CC[C@@H]12`, for which the activity, negative = cell killing is -0.785% (inactive).

Take `O=S(O)CO`: the activity, negative = cell killing is 4.97% (inactive).

Regarding `CCC(CN)CC(C)CCNCC(O)CNCC(C)CC(CC)CN` (stereo not given), the activity, negative = cell killing is -0.989% (inactive).

With `CC#CCC(C)[C@H](O)/C=C/[C@@H]1[C@H]2C/C(=C/CCCC(=O)O)C[C@H]2C[C@H]1O` (stereo not given in full), the activity, negative = cell killing was -8.92% (inactive).

For the compound `CN1CCN(C2=Nc3ccccc3Cc3ccccc32)CC1`, the activity, negative = cell killing is -12% (inactive).

With `CSCC[C@H](NC(=O)[C@H](Cc1ccc(OS(=O)(=O)O)cc1)NC(=O)[C@@H](N)CC(=O)O)C(=O)NCC(=O)N[C@@H](Cc1c[nH]c2ccccc12)C(=O)N[C@@H](CCSC)C(=O)N[C@@H](CC(=O)O)C(=O)N[C@@H](Cc1ccccc1)C(N)=O`, the activity, negative = cell killing is -12.8% (inactive) and -14.6% (inactive).

Regarding `O=C(OCCO)c1ccccc1O`, the activity, negative = cell killing is -4.1% (inactive).

For `O=P(O)(O)C(Sc1ccc(Cl)cc1)P(=O)(O)O`, the activity, negative = cell killing is 3.66% (inactive).

On to `CS(=O)(=O)OCCCNCCCOS(C)(=O)=O`, for which the activity, negative = cell killing was 5.52% (inactive).

For `CC(=O)O[C@H]1CC[C@@]2(C)C(=CC[C@H]3[C@@H]4CC[C@H](C(C)=O)[C@@]4(C)CC[C@@H]32)C1`, the activity, negative = cell killing was -9.15% (inactive).

With `OCC(O)COc1ccc(Cl)cc1` (stereo not given), the activity, negative = cell killing is -4.12% (inactive).

`Cc1cc(Nc2ccccc2C(=O)O)ccc1Cl`: the activity, negative = cell killing was -5.77% (inactive).

Regarding `CC#CCC(C)[C@H](O)/C=C/[C@@H]1[C@H]2c3cccc(CCCC(=O)O)c3O[C@H]2C[C@H]1O` (stereo not given in full), the activity, negative = cell killing was -5.83% (inactive).

The assay is the same for the next values; noted with them: GBM patient neurospheres viability, ATP luminescence, 48 h; at 45.9 µM (top of the series); tumour line D.
As to `CCC(C)C(C(=O)OCC[N+](C)(CC)CC)c1ccccc1` (stereo not given), the activity, negative = cell killing was -27.8% (inactive).

`CCCC1([C@H](O)C/C=C/[C@H]2[C@H](O)CC(=O)[C@@H]2CCCCCCC(=O)OC)CCC1`: the activity, negative = cell killing is -12.7% (inactive).

For `CCOC(=O)COc1ccc2c(C)c(CCN(CC)CC)c(=O)oc2c1`, the activity, negative = cell killing was 5.03% (inactive).

For `COc1cc2c(c(OC)c1OC)-c1c(cc3c(c1OC)OCO3)C[C@@H](C)[C@](C)(O)C2`, the activity, negative = cell killing is -7.05% (inactive) and -25.9% (inactive).

As to `O=C1O[C@H]2[C@H](O)[C@@H]1OC(O)[C@H]2O` (stereo not given in full), the activity, negative = cell killing is -9.05% (inactive).

Take `Cn1nnnc1SCC1=C(C(=O)O)N2C(=O)[C@@H](NC(=O)[C@H](OC=O)c3ccccc3)[C@H]2SC1`: the activity, negative = cell killing was -17.5% (inactive).

On to `COc1ccc(C(=O)Nc2ccccc2CCC2CCCCN2C)cc1` (stereo not given), for which the activity, negative = cell killing is -17.7% (inactive).

On to `COC[C@H](c1ccc(C(F)(F)F)cc1)N1CCN(C2(C)CCN(C(=O)c3c(C)ncnc3C)CC2)C[C@H]1C`, for which the activity, negative = cell killing was -13.4% (inactive).

Consider `O=P(O)(O)C(O)(Cc1cnc2ccccn12)P(=O)(O)O`, for which the activity, negative = cell killing was 2.92% (inactive).

Consider `C=C[C@]1(C)C[C@@H](OC(=O)CO)[C@]2(C)[C@H](C)CC[C@]3(CCC(=O)[C@H]32)[C@@H](C)[C@@H]1O`, for which the activity, negative = cell killing was -13.7% (inactive).

As for `O=C(O)c1cc2ccccc2c(Cc2c(O)c(C(=O)O)cc3ccccc23)c1O`, the activity, negative = cell killing was -18.5% (inactive).

Take `CC(C(=O)O)c1ccc(C2CCCCC2)c2ccccc12` (stereo not given): the activity, negative = cell killing was -15.4% (inactive).

As for `CCCCOC(=O)C(=O)Nc1cccc(-c2nn[nH]n2)c1`, the activity, negative = cell killing is 2.48% (inactive).

For the compound `CC(=O)[C@@]1(O)CC[C@H]2[C@@H]3C=C(Cl)C4=CC(=O)CC[C@]4(C)[C@H]3CC[C@@]21C`, the activity, negative = cell killing is -22.6% (inactive).

For the compound `O=P(O)(O)OC(CO)CO`, the activity, negative = cell killing is 14.6% (inactive).

Take `Nc1ncnc(Nc2ccc(Cl)cc2)n1`: the activity, negative = cell killing was -28% (inactive).

In the case of `CCN(CC)CCOC(=O)c1ccc(N)cc1Cl`, the activity, negative = cell killing was -17.2% (inactive).

On to `CCC(=O)OCC(=O)[C@@]1(OC(=O)CC)[C@H](C)C[C@H]2[C@@H]3CCC4=CC(=O)C=C[C@]4(C)[C@@]3(F)[C@@H](O)C[C@@]21C`, for which the activity, negative = cell killing was -9.28% (inactive).

For the compound `O=S(O)CNc1ccc(S(=O)(=O)c2ccc(NCS(=O)O)cc2)cc1`, the activity, negative = cell killing is 0.377% (inactive).

Consider `CCCCCCCCCCCCCCCC(=O)OC[C@@H](COP(=O)([O-])OCC[N+](C)(C)C)OC(=O)CCCCCCCCCCCCCCC`, for which the activity, negative = cell killing was 2.92% (inactive).

As to `C/C(=C(\CCOC(=O)c1ccccc1)SS/C(CCOC(=O)c1ccccc1)=C(/C)N(C=O)Cc1cnc(C)nc1N)N(C=O)Cc1cnc(C)nc1N`, the activity, negative = cell killing was -28% (inactive).

`NCCCC(=O)O`: the activity, negative = cell killing is -9.35% (inactive).

Turning to `CC1(C)S[C@@H]2[C@H](NC(=O)C(C(=O)Oc3ccc4c(c3)CCC4)c3ccccc3)C(=O)N2[C@H]1C(=O)O` (stereo not given in full), the activity, negative = cell killing was -5.29% (inactive).

As for `C/C=C(/CC[C@@H](C)[C@H]1CC[C@H]2C3=CC[C@H]4[C@H](C)[C@@H](O)CC[C@]4(C)[C@H]3CC[C@]12C)C(C)C`, the activity, negative = cell killing is -7.38% (inactive).

In the case of `CCC(=O)Oc1ccc2c(c1)CC[C@@H]1[C@@H]2CC[C@]2(C)[C@@H](OC(=O)CC)CC[C@@H]12`, the activity, negative = cell killing is -16.9% (inactive).

Consider `O=S(O)CO`, for which the activity, negative = cell killing is -2.6% (inactive).

Consider `CCC(CN)CC(C)CCNCC(O)CNCC(C)CC(CC)CN` (stereo not given), for which the activity, negative = cell killing was -7.35% (inactive).

`CC#CCC(C)[C@H](O)/C=C/[C@@H]1[C@H]2C/C(=C/CCCC(=O)O)C[C@H]2C[C@H]1O` (stereo not given in full): the activity, negative = cell killing is -4.73% (inactive).

Turning to `CN1CCN(C2=Nc3ccccc3Cc3ccccc32)CC1`, the activity, negative = cell killing was -12.4% (inactive).

For the compound `CSCC[C@H](NC(=O)[C@H](Cc1ccc(OS(=O)(=O)O)cc1)NC(=O)[C@@H](N)CC(=O)O)C(=O)NCC(=O)N[C@@H](Cc1c[nH]c2ccccc12)C(=O)N[C@@H](CCSC)C(=O)N[C@@H](CC(=O)O)C(=O)N[C@@H](Cc1ccccc1)C(N)=O`, the activity, negative = cell killing was -10.7% (inactive) and -3.46% (inactive).

On to `O=C(OCCO)c1ccccc1O`, for which the activity, negative = cell killing is 8.11% (inactive).

Turning to `O=P(O)(O)C(Sc1ccc(Cl)cc1)P(=O)(O)O`, the activity, negative = cell killing is -1.38% (inactive).

Consider `CS(=O)(=O)OCCCNCCCOS(C)(=O)=O`, for which the activity, negative = cell killing is -25.4% (inactive).

Consider `CC(=O)O[C@H]1CC[C@@]2(C)C(=CC[C@H]3[C@@H]4CC[C@H](C(C)=O)[C@@]4(C)CC[C@@H]32)C1`, for which the activity, negative = cell killing was -28.1% (inactive).

Take `OCC(O)COc1ccc(Cl)cc1` (stereo not given): the activity, negative = cell killing is -2.58% (inactive).

On to `Cc1cc(Nc2ccccc2C(=O)O)ccc1Cl`, for which the activity, negative = cell killing is -31.8% (inactive).

Take `CC#CCC(C)[C@H](O)/C=C/[C@@H]1[C@H]2c3cccc(CCCC(=O)O)c3O[C@H]2C[C@H]1O` (stereo not given in full): the activity, negative = cell killing was 2.53% (inactive).
